Measurements taken from PubChem BioAssay AID651603 (National Center for Advancing Translational Sciences (NCATS), 2012).
The source made the active and inactive calls.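 The calls were made as follows: active = inhibition of at least 50% at 50 µM, meaning an activity change of -50% or lower; inconclusive = inhibition above 30% but under 50% at 50 µM; inactive = inhibition of 30% or less at 50 µM.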

Experiment: qHTS Assay for Iinhibitors of HIV-1 Budding by Blocking the Interaction of PTAP/TSG101: Hit Validation in Viral Budding Asaay
Settings: HeLa pNL4-3 HIV-1 budding, supernatant RT activity, 18 h; at 50 µM (top of the series)
Source text: Stages of the HIV-1 replication cycle, specifically virus assembly and release, provide underexploited targets for the development of novel antiviral inhibitors. The late stages of HIV-1 replication are mediated by the Gag precursor protein, Pr55Gag. Expression of Pr55Gag is both necessary and sufficient for the production of virus-like particles from Gag-expressing cells. The Gag protein hijacks key host proteins involved in endocytic machinery of the host cell to promote endosomal processing and viral budding. The budding process requires a direct interaction between a […] (PTAP) motif in the p6 domain of Gag and the cellular endosomal sorting protein known as Tsg101. In this way, the Gag PTAP motif promotes the host cells to recruit viral particles to the plasma membrane where the new viral particles are released, effectively turning the host cells into viral factories. A fluorescence anisotropy assay has been developed to quantitatively measure the PTAP-Tsg101 interaction which can be used to screen for inhibitors of this interaction. In this hit validation assay the readout is the release of reverse transcriptase (RT) activity into the medium of HeLa cells transfected with the full-length HIV-1 molecular clone pNL4-3. RT release from virus-producing cells occurs upon budding of virus from the cell surface. Small molecules that block the PTAP/Tsg101 interaction will reduce RT release. HeLa cells will also be transfected with a luciferase expression vector; compounds that are cytotoxic will reduce luciferase expression. NIH Molecular Libraries Probe Production Network [MLPCN] NIH Chemical Genomics Center [NCGC] MLPCN Grant: 1 R03 MH087464-01A1 PI Name: Dr. Eric Freed, NCI
Virus producing cells were treated with 12.5, 25 & 50 uM of each compound and 18 hr after treatment virus supernatant was collected from the cells. Reverse transcriptase (RT) activity in the virus supernatant is then measured.

Activity change, negative = inhibition, active:
COc1cccc2c1C(=O)c1c(O)c3c(c(O)c1C2=O)CC(O)(C(=O)CO)CC3OC1CC(N(C)C)C(O)C(C)O1 (centres undefined) -84%
COc1cccc(C(=O)c2sc3nc(-c4ccccc4)cc(C(F)(F)F)c3c2N)c1 -91.8%
O/C=c1\ccc2cccc3nc(C(F)(F)F)nc1c23 -89.5%
CN1CCc2c(sc(NC(=O)CSc3ccc(F)cc3)c2-c2nc3ccccc3s2)C1 -59.8%
